Data on 90 compounds can be found in PubChem BioAssay AID588335 (The Scripps Research Institute Molecular Screening Center, 2011).

By inhibition is commonly meant the drop in the measured response relative to a control, in per cent.

In all, about 360,000 compounds went through this assay and about 4,500 (1.2%) were called active. Only a selection was taken, and actives are over-represented in it overall. Values without a mark were called inactive. No stated cut-off is given here; in the data, active means inhibition above about 30%; inactive means the rest.

This test is described as follows: GDH-TPI coupling enzyme inhibitors, primary screen, artefact control for M. tuberculosis FBA inhibitor project, biochemical, absorbance, full deck (AID 588335).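 Further: 0% = DMSO wells and 100% = wells lacking the enzyme.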 The conditions noted are these: GDH-TPI coupled enzyme counterscreen, NADH absorbance; at 4.8 µM; hits give high values.
`CC(C)C(=O)N1CC(=O)Nc2ccc(F)cc2C1c1ccc(F)cc1` (stereo not given): the inhibition is 2.76%.
To `CCCN(c1ccc(C)cc1)c1nc(=O)c2cccnc2s1` belongs 8.86%; to `CCc1ccc(C(=O)C(C)OC(=O)CN2C(=O)NC3(CCCC3)C2=O)cc1` (stereo not given), 6.99%; to `CNC(=O)/C(=C\C=C\c1ccccc1)NC(=O)c1ccc([N+](=O)[O-])cc1`, 39.1% (active).
To `CCc1ccc(/C=C2\SC(N3CCOCC3)=NC2=O)cc1` belongs 30.8% (active).
Turning to `O=C(CC1SC(N2CCOCC2)=NC1=O)Nc1ccccc1F` (stereo not given), the inhibition is 10.5%.
In the case of `COc1cc(NC(=O)CCNC(=O)Cn2ccc3ccccc3c2=O)cc(OC)c1OC`, the inhibition was -1.5%.
To `COC(=O)N/N=C/c1ccc(-c2ccc(Cl)c(Cl)c2)o1` belongs 31.5% (active); to `COc1ccc(Cl)cc1C=CC=Nc1ccc(S(N)(=O)=O)cc1`, 5.17%; to `CC(C)NS(=O)(=O)c1ccc(NC(=O)c2cccnc2)cc1`, -0.48%.
To `O=C(c1cccs1)C1C(c2ccc(Br)cc2)NC(=S)NC1(O)C(F)(F)F` (stereo not given) belongs 12.2%; to `CCOC(=O)c1cc2cc(C)ccc2[nH]1`, 8.07%; to `O=C(c1ccc(Cn2cc([N+](=O)[O-])cn2)o1)N1CCCC1`, -17.2%.
To `COc1ccccc1Oc1ccc(N/C=C2/CCCC2=O)cc1` belongs 33.3% (active).
Regarding `COc1ccc(CNC(=O)C(NS(=O)(=O)c2cccc3nsnc23)C(C)C)cc1` (stereo not given), the inhibition was 1.17%.
`Cc1cccc(N2CCN(C(=O)CCS(=O)(=O)c3ccc4c(c3)NC(=O)C(C)S4)CC2)c1C` (stereo not given): the inhibition is -2.95%.
Take `CC1Cc2ccccc2N1C(=O)c1cc2sccc2n1Cc1ccccc1` (stereo not given): the inhibition was -0.44%.
In the case of `COc1ccccc1/C=C/C=N/n1c(-c2ccc(Cl)cc2Cl)n[nH]c1=S`, the inhibition is 34.7% (active).
To `CC(C)(C)C1CCC(OC(=O)CCC(=O)Nc2ccccc2)CC1` (stereo not given) belongs -9.56%.
To `OC(c1nnc(-c2ccccc2)o1)c1cccs1` (stereo not given) belongs -12.3%; to `CCOC(=O)c1sc(NC(=O)c2ccncc2)nc1C`, 39.2% (active); to `C/C(=N\Nc1cccc(C(=O)O)c1)c1ccc2c(c1)Nc1ccccc1S2`, 7.28%.
To `CC(Oc1ccccc1[N+](=O)[O-])C(=O)N/N=C/c1ccoc1` (stereo not given) belongs 5.72%; to `CC(=NNC(=O)c1ccncc1)c1ccc(Cl)c(Cl)c1`, 0.88%.
Consider `O=c1oc2c(CN3CCCCC3)c(O)ccc2c2c1CCCCC2`, for which the inhibition was 30.6% (active).
For `CSc1ncccc1C(=O)Nc1nc2ccc(F)cc2s1`, the inhibition was 8.2%.
To `NC(=O)Cn1nc([N+](=O)[O-])nc1Oc1ccc(Br)cc1` belongs -2.44%; to `O=C(CCS(=O)(=O)c1cccc2nsnc12)N1CCN(c2ccccc2F)CC1`, 19.6%; to `NC(=O)CC(NC(=O)Cc1ccc(Br)cc1)c1ccc(NC2CC3CCC2C3)c([N+](=O)[O-])c1` (stereo not given), -1.99%.
To `COCCCN1C(=O)C(=O)/C(=C(/O)c2ccc(S(=O)(=O)N3CCOCC3)cc2)C1c1ccc(F)cc1` (stereo not given) belongs 31% (active).
To `O=C(CNC(=O)c1ccc(Br)o1)NCC1CCCO1` (stereo not given) belongs -4.74%; to `COCc1ccc(C(=O)N2CCc3c([nH]c4ccccc34)C2c2ccccn2)s1` (stereo not given), -1.89%; to `Cc1ccccc1/C=C\c1nc(O)c([N+](=O)[O-])c(=O)[nH]1`, 34.9% (active).
Consider `O=C(N/N=C/c1ccco1)c1ccc(C(=O)N/N=C/c2ccco2)o1`, for which the inhibition was 47.5% (active).
Consider `CCOC(=O)N1CCN(C(=O)CSc2nnc(-c3c[nH]c4ccccc34)n2CCOC)CC1`, for which the inhibition was 21.3%.
For `O=C(Nc1ccccc1C(=O)O)c1cc(S(=O)(=O)N2CCCCC2)cs1`, the inhibition is -4.43%.
Turning to `CCOC(=O)c1sc(-c2cccc([N+](=O)[O-])c2)cc1N`, the inhibition is 5.1%.
To `CN(C)Cc1ccc(F)cc1Sc1cc(Cl)ccc1Cl` belongs 6.23%; to `Cn1cccc1/C=N/NC(=O)c1ccc(OC(F)(F)C(F)F)cc1`, 35.9% (active); to `COc1ccc(-c2cc(C(=O)NC(Cc3c[nH]c4ccccc34)C(=O)O)c(C)o2)cc1OC` (stereo not given), 1.44%.
On to `CC(C)=CC(=O)Nc1nnc(-c2ccc(F)cc2)s1`, for which the inhibition was 2.46%.
To `C=CCn1c(Cn2nnc3ccccc32)nnc1SCC(=O)N/N=C/c1cc(Br)cc(OC)c1O` belongs 33.8% (active).
To `CCN(CC)CCCNC(=O)c1ccc2c(=O)n(Cc3ccc4c(c3)OCO4)c(=S)[nH]c2c1` belongs 3.66%; to `CN(CC(=O)Nc1ccccc1F)CC(=O)Nc1ccccc1Br`, -8.02%; to `Cc1ccc(C(=O)Nc2ccn(C)n2)cc1`, -9.27%.
To `COc1cccc(C(=O)Nc2nnc(S(=O)(=O)N3CCOCC3)s2)c1` belongs 23.5%; to `COC(=O)C1(C)CC1(c1ccccc1)c1ccccc1` (stereo not given), 4.61%; to `CC(=O)Nc1cccc(C(=O)OCN2C(=O)c3ccccc3C2=O)c1`, -2.41%.
For `O=C1/C(=C/c2ccc3c(c2)OCO3)Oc2cc(OCC(=O)N3CC(O)C[C@H]3C(=O)O)ccc21` (stereo not given in full), the inhibition is 28.4%.
To `COc1ccc(/C=N/n2nnnc2N)cc1OC` belongs 21.5%; to `O=C(NC(=S)Nc1ccccc1C(=O)O)c1ccc(-c2ccc(Br)cc2)o1`, 40.9% (active); to `COc1cccc(N2CCN(c3ccc4nnc(CCC(=O)N5CCN(C)CC5)n4n3)CC2)c1`, -6.09%.
To `CCOC(=O)c1cccnc1NC(=O)c1ccncc1` belongs -7.37%; to `CC(=O)c1cnc(-c2ccccc2)s1`, 10.1%; to `CC(=O)N1CCOc2ccc(S(=O)(=O)N3CCN(c4cccc(C(F)(F)F)c4)CC3)cc21`, 6.9%.
To `CN(C)CCCOc1ccc(-c2ccc3nccn3c2)cn1` belongs 6.19%; to `O=C(/C=C/c1ccco1)NC(=S)N1CCCCC1`, 10.6%.
Take `Cc1ccc(OCC(=O)NCCCNC(=O)c2cccnc2)cc1C`: the inhibition is -5.28%.
To `CCOC(=O)c1c(C)n(C)c2ccc(OC)c(NS(=O)(=O)CC)c12` belongs 2.65%; to `COCCN1C(=O)C(=O)/C(=C(/O)c2ccc(S(=O)(=O)N3CCOCC3)cc2)C1c1ccc(O)c(OC)c1` (stereo not given), 5.9%.
To `O=C(NCc1ccco1)/C(=C/c1ccco1)NC(=O)c1ccccc1` belongs -7.41%; to `Cc1ccc(CNC(=O)CC(NC(=O)c2ccccc2)c2ccccc2)cc1` (stereo not given), -12.7%.
To `O=S(=O)(NCc1ccccc1Cl)c1cnc[nH]1` belongs 5.02%; to `Cn1c(=O)n(C)c2cc(CNc3ccc(N4CCOCC4)c(C(=O)O)c3)ccc21`, 8.39%; to `CCN(CC)CCn1c(N)c(S(=O)(=O)c2ccccc2)c2nc3ccccc3nc21`, 31% (active).
`CC1(C(=O)NCc2ccc(F)c(F)c2)Cc2c(-c3ccc4c(c3)OCO4)ccnc2O1` (stereo not given): the inhibition was 0%.
To `CC(C)(C)c1ccc(NC(=O)COC(=O)CCc2nc3ccccc3c(=O)[nH]2)cc1` belongs 3.69%.
For the compound `Cc1ccc(/C=N/NC(=O)c2cc3ccccc3cc2O)o1`, the inhibition was 34.5% (active).
For `COc1cc(/C=C/C(=O)OCC(=O)NCCCc2ccccc2)ccc1O`, the inhibition is 19.3%.
For `CSc1ccc(-c2c(C#N)c(N)nc3c2c(C)nn3-c2ccccc2)cc1`, the inhibition was 21.3%.
For the compound `Cc1ccc(/C=N/NC(=O)Cn2nc(C)c(Br)c2C)o1`, the inhibition is 5.47%.
To `COc1ccc(N/N=C2/CCCCC2=O)cc1` belongs 1.13%; to `CC1(c2ccccc2)NC(=O)N(CC(=O)N2CC(=O)Nc3ccccc32)C1=O` (stereo not given), -7.8%; to `CC(C)(C)c1cc[n+](-c2[nH]c(=O)sc2/C=N/N=C(\[O-])c2ccccc2)cc1`, 32.8% (active).
To `O=C(NCc1cccnc1)c1cc(C2CCCCN2C(=O)CCc2ccccc2)on1` (stereo not given) belongs 1.83%.
To `O=C1CCCC2=C1C(c1cccs1)n1nc(SCc3ccccc3)nc1N2` (stereo not given) belongs 19.9%; to `Cc1[nH]c2ccccc2c1/C=C(/C#N)C(=O)NC(C)C`, 6.92%; to `COc1cc(OC)c(NS(=O)(=O)c2cn(C)cn2)cc1Cl`, -9.45%.
Take `Cc1ccc(NC(=O)/C(=C\c2ccccc2)NC(=O)c2ccco2)cc1`: the inhibition is 21.3%.
To `Cc1ccccc1-n1cc(CNC(=O)CC2C(=O)NCCN2C/C=C/c2ccccc2)cn1` (stereo not given) belongs -1.22%; to `CN(C(=O)COC(=O)c1cc(=O)[nH]c2ccccc12)C1CCCCC1`, 10.5%.
For `Cc1cccc(NC(=O)/C=C/c2ccc3c(c2)OCO3)n1`, the inhibition is 28.3%.
To `COc1ccc(-c2c(-c3cc(OC)cc(OC)c3)n(C)c3ccc(-c4ccn[nH]4)cc23)cc1` belongs 10.2%; to `COC(=O)C(C)N=Cc1ccccc1` (stereo not given), -1.89%; to `COc1cccc(C(=O)N/N=C(\C)c2cccc(NC(=O)c3ccc(F)cc3)c2)c1OC`, -1.01%.
To `Cc1ccc(Cn2c(NC(=O)c3ccco3)nc3ccccc32)cc1` belongs 37.1% (active).
To `CC(C)(C)c1ccc(S(=O)(=O)NC(=O)C2(C)CCN2C(=O)CC2CC2)cc1` (stereo not given) belongs 0.89%; to `Cc1[nH]n(C)c(=O)c1C(=O)c1c(-c2c(Cl)cccc2Cl)noc1C`, 10.3%.
`CCOC(=O)c1c(C(C#N)C#N)cc(C)nc1C`: the inhibition is 34.7% (active).
Take `CCNC(=S)N(CCN(CC)CC)Cc1cc2cc3c(cc2[nH]c1=O)OCO3`: the inhibition is 40.6% (active).
